Hits are enriched below; roughly 3.1% of the tested compounds scored in any of these assays.
Vif-A3F inh – Vif-A3F binding inhibition | HeLa A3F-eYFP + Vif (tagged APOBEC3F with the HIV-1 protein that degrades it), YFP fluorescence increase | Potency, µM (doses to about 46.1 µM) | 0.2% of 390,000 active; note: nearly all actives have a fitted effect of over 65% in size
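HeLa cells stably expressing Vif plus C-terminally eYFP-tagged A3F were seeded, incubated overnight at 37 deg C, dosed with compound, incubated overnight again at 37 deg C. Yellow fluorescence (Ex 488/Em 500-530) reported blocked Vif-mediated A3F-eYFP degradation.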
PLK1 PBD block – blocks phosphopeptide binding to human PLK1 polo-box domain | 2.8% of 360,000 active | P53350 | AID 720504 | Potency, µM, most hits filed as inhibitors | Plk1 PBD binding of FITC phosphopeptide, fluorescence polarization; note: series mostly up to about 57 µM; nearly all actives have a fitted effect of over 65% in size
Target sequence (P53350 whole entry, looked up, the tested form may be a part): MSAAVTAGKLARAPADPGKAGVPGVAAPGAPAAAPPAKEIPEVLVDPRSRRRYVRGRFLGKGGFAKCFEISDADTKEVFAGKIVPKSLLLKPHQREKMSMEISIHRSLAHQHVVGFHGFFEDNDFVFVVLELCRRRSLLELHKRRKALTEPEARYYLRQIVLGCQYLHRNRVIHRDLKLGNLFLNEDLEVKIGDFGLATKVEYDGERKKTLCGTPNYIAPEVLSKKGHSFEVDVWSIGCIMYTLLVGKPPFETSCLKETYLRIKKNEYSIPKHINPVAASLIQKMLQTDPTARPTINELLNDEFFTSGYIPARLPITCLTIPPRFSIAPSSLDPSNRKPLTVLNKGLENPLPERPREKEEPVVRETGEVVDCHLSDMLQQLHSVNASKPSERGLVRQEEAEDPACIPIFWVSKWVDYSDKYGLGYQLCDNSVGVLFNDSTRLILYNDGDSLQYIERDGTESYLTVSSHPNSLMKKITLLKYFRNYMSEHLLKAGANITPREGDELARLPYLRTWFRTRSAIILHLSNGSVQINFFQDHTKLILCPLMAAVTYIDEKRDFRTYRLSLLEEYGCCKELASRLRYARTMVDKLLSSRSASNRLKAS
VDR inhibitor – inhibitors of human vitamin D receptor; P11473; VDR-SRC2-3 peptide fluorescence polarization, 2 h; Potency, µM, most hits filed as inhibitors; 0.93% of 400,000 active; AID 504847
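Two reagent solutions held at 4 deg C in the dark were dispensed, compounds pinned at 23 nl, and the mixture incubated 2 h at room temperature. Read-out: fluorescence polarization of VDR–SRC2-3 peptide binding.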
Vif-APOBEC3G blk – blocks the Vif interaction with human APOBEC3G. 0.076% of 410,000 active. Q9HC16. AID 602310. HeLa A3G-eYFP + Vif (tagged APOBEC3G with the HIV-1 protein that degrades it), YFP fluorescence, overnight. Potency, µM (doses to about 46.1 µM), usual class: inhibitors; note: nearly all actives have a fitted effect of over 60% in size
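HeLa cells stably expressing Vif and C-terminally eYFP-tagged A3G, seeded overnight at 37 deg C, then exposed to compound by pintool overnight at 37 deg C. Rise in yellow fluorescence (Ex 488/Em 500-530, Acumen) marks blocked Vif-driven A3G degradation.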
TSHR antag – blocks TSH signaling through the human TSH receptor; P16473; TSHR-expressing cells, TSH-stimulated cAMP HTRF, 2 h; active compounds read low; activity change, negative = inhibition, % at 11.5 µM; 0.2% of 330,000 active;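 active = activity change below a set negative limit, meaning inhibition stronger than a set level, cut at about -70% in these data; inconclusive = activity change between two set negative limits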
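Freshly harvested TSHR cells receive pin-tooled compound, then EC80 TSH at 4nM final. After 2 hours at 37 deg C, antibody in lysis buffer and cAMP-d2 are added; 30 minutes at ambient temperature precede the HTRF read.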
Of the large screens only hits and unclear results are named; the others gave an inactive call. Unless noted, calls come from the whole dose curve; as a rule, active = well fitted curve in the direction sought with a large enough effect; inconclusive = small, poorly fitted or top-dose-only effect, or another doubt; inactive = no such curve, though single readings can be large; an effect the other way counts as inactive or inconclusive.

Cc1ccc(C(=O)N/C(=C/c2ccco2)C(=O)NC2CCS(=O)(=O)C2)cc1 (configuration not stated)	none
O=c1c(-c2ccc(F)cc2)nc2cnc(Nc3ccccc3)nc2n1Cc1cccs1	none (no result: Vif-A3F inh, PLK1 PBD block, Vif-APOBEC3G blk, TSHR antag)
O=c1ncccn1[C@@H]1O[C@H](CO)[C@@H](O)[C@H]1O	none (no result: Vif-A3F inh, PLK1 PBD block, Vif-APOBEC3G blk, TSHR antag)
CC(=O)c1ccc(N2CCN(C(=O)Cn3cnc(S(=O)(=O)N4CCCCC4)c3)CC2)cc1	PLK1 PBD block 27µM
CC(=O)c1sc2nc(-c3cccs3)cc(C(F)(F)F)c2c1N	Vif-A3F inh 5µM, Vif-APOBEC3G blk inconclusive
Cc1ccc(CN(C(=O)c2ccc(Cl)c([N+](=O)[O-])c2)C2CCS(=O)(=O)C2)o1 (configuration not stated)	PLK1 PBD block 23.8µM
CCCc1ccc(OC(C)C(=O)Nc2sc3c(c2C(=O)OC)CCCCC3)cc1 (configuration not stated)	VDR inhibitor 89µM (no result: PLK1 PBD block, TSHR antag)
Cc1ccc2c(c1)[nH]c1c(=O)n(Cc3ccco3)cnc12	PLK1 PBD block 27µM, VDR inhibitor inconclusive
CN(C)/C=N/c1c(C#N)cnn1-c1ccc(F)c(Cl)c1	none (no result: Vif-A3F inh, PLK1 PBD block, Vif-APOBEC3G blk, TSHR antag)
O=C1CCCC(O)=C1C(C#Cc1ccccc1)C1=C(O)CCCC1=O	PLK1 PBD block 2.4µM, VDR inhibitor inconclusive, Vif-APOBEC3G blk inconclusive
CC1=C/C(=C\c2ccc(N(C)C)cc2)c2ccccc21	none (no result: Vif-A3F inh, PLK1 PBD block, VDR inhibitor, TSHR antag)
C=CCNc1nc(-c2ccc(O)c(C(N)=O)c2)cs1	PLK1 PBD block 3µM, VDR inhibitor inconclusive
Cc1cccc(NCc2ccc(O)c3ncccc23)c1C	Vif-A3F inh inconclusive, PLK1 PBD block 6µM, VDR inhibitor inconclusive
CCC/C=C1/CCCOC(C(=O)NCc2ccc(C)o2)(C(F)(F)F)C1 (configuration not stated)	PLK1 PBD block inconclusive, VDR inhibitor 50.1µM
OC1(c2cccc(C(F)(F)F)c2)CCNCC1	none
CS(=O)(=O)N(Cc1ccc(Cl)cc1)c1ccc(C(=O)N2CCN(c3ccccc3)CC2)cc1	none
COC(=O)C[C@H]1c2cc(F)ccc2S(=O)(=O)N1C1CC1	none (no result: Vif-A3F inh, PLK1 PBD block, VDR inhibitor, TSHR antag)
COc1ccc(Cn2nnnc2C(CC(C)C)N2CCN(c3ccccc3)CC2)cc1 (configuration not stated)	TSHR antag -72
Oc1ccc(/C=N/n2c(COc3ccccc3)n[nH]c2=S)cc1O	PLK1 PBD block 21µM
COc1ccc(CCNC(=O)c2cccc3c2C(=O)N(C2CCCCC2)C3)cc1OC	TSHR antag -78
Cc1cc(OC(=O)c2c(C)cc(OC(=O)c3c(C)cc(O)cc3O)cc2O)cc(O)c1C(=O)O	PLK1 PBD block 30µM, VDR inhibitor inconclusive (no result: TSHR antag)
CCn1c(=S)[nH]c2cc(S(=O)(=O)N3CCCCC3)ccc21	PLK1 PBD block 27µM
CCOc1cc(/C=N/n2c(COc3ccccc3)n[nH]c2=S)ccc1O	none
COc1ccc(O)c(/C=N/c2sc(C)c(C)c2C#N)c1	PLK1 PBD block 30µM
COc1ccc(-c2ccc(C3C4C=CCC(C)C4C(=O)N3Cc3ccccc3)c(F)c2)cc1C (configuration not stated)	none (no result: Vif-A3F inh, PLK1 PBD block, TSHR antag)
C=Cc1c(C)c2cc3[nH]c(cc4nc(cc5nc(cc1[nH]2)C(C)=C5CCC(=O)O)C(CCC(=O)O)=C4C)c(C)c3C=C	PLK1 PBD block 13µM, VDR inhibitor 14µM
Cc1ccc[n+](-c2nc([O-])sc2C=O)c1	Vif-A3F inh inconclusive, PLK1 PBD block 13µM
C=C1C(C2(C)C=CC(=O)C(C)(C)C2CC(=O)OC)CC[C@@]2(C)C(c3ccoc3)OC(=O)C3OC132 (some centres not stated)	none (no result: Vif-A3F inh, PLK1 PBD block, Vif-APOBEC3G blk, TSHR antag)
COc1ccc(/C=C2\N=C(C)OC2=O)cc1OC(C)=O	VDR inhibitor 50µM
CCCC(c1nnnn1Cc1ccc(OC)cc1)N1CCN(c2ccccc2)CC1 (configuration not stated)	none
COc1ccc(CCN2C(=O)CC(Nc3ccc(N4CCOCC4)cc3)C2=O)cc1OC (configuration not stated)	none (no result: TSHR antag)
CCOC(=O)C1=NOC2C3CC(C12)C1C(=O)N(CCc2ccc(OC)c(OC)c2)C(=O)C31 (configuration not stated)	PLK1 PBD block 26.7µM
COc1ccc(N2CSC3=C(C#N)C(c4cccs4)CC(=O)N3C2)cc1 (configuration not stated)	none (no result: Vif-APOBEC3G blk)
CCc1ccc2occ(CC(=O)Nc3ccc(C)c(C)c3)c2c1	none (no result: PLK1 PBD block, TSHR antag)
CC(CCc1ccccc1)NS(=O)(=O)c1ccc(Cl)c(C(=O)O)c1 (configuration not stated)	PLK1 PBD block 23.8µM, VDR inhibitor inconclusive
CC(=O)NN1C(=O)/C(=C/c2ccc(Br)o2)SC1=S	PLK1 PBD block 10.6µM, Vif-APOBEC3G blk inconclusive
Cc1ccccc1N1C(S)=C(C#N)C(=O)NC12CCCCC2	Vif-A3F inh inconclusive, VDR inhibitor 31.6µM
CC1=C(C(=O)OCc2ccccc2)N2C(=O)[C@@H](NC(=O)OCc3ccccc3)[C@H]2SC1	none (no result: Vif-A3F inh, PLK1 PBD block, VDR inhibitor, TSHR antag)
O=C1NN(c2ccccc2)C(=O)/C1=C/c1ccc(-c2ccc(Cl)c(C(=O)O)c2)o1	PLK1 PBD block inconclusive, VDR inhibitor inconclusive
O=C(O)COc1cccc2c1CCC=C2CCO/N=C(\c1ccccc1)c1cccnc1	VDR inhibitor 50µM (no result: Vif-A3F inh, PLK1 PBD block, Vif-APOBEC3G blk, TSHR antag)
N=C1CCC(=N)c2c1c(O)c1ccccc1c2O	PLK1 PBD block inconclusive, VDR inhibitor inconclusive
Cc1ccc(OCC(=O)N(Cc2ccc(C)o2)C2CCS(=O)(=O)C2)cc1 (configuration not stated)	PLK1 PBD block 26.7µM, VDR inhibitor inconclusive
CC1(C)CC(=O)C(C=Nc2cc(C(=O)c3ccccc3)ccc2N)=C(O)C1	Vif-A3F inh 28µM
COc1ccc(NC(=O)c2ccc(NC(=O)C(C)C)cc2)c([N+](=O)[O-])c1	Vif-A3F inh 10µM
O=C(Cc1ccc(OCC2CCCCC2)cc1)NO	none (no result: Vif-A3F inh, PLK1 PBD block, VDR inhibitor, TSHR antag)
CCOCCCNC(=O)C(NC(=O)C1CCC(C)CC1)C(C)C (configuration not stated)	none (no result: PLK1 PBD block, TSHR antag)
O=C(Cn1cc2c(n1)CCCCC2)NCc1ccccc1	PLK1 PBD block 30µM
CCc1ccc(-c2cc(C(F)(F)F)n3nc(C(=O)Nc4cnn(Cc5ccc(C)cc5)c4)cc3n2)s1	Vif-A3F inh 11µM, Vif-APOBEC3G blk inconclusive
CCCC(=O)Nc1ccc2nn(-c3ccc(OC)cc3)nc2c1	PLK1 PBD block 21µM, VDR inhibitor inconclusive
Cc1ccc(CN(C(=O)COc2ccc(C)c(C)c2)C2CCS(=O)(=O)C2)o1 (configuration not stated)	PLK1 PBD block 26.7µM
COc1cc2ncnc(N3CCN(C(=O)Nc4ccc(Oc5ccccc5)cc4)CC3)c2cc1OC	none (no result: Vif-A3F inh, PLK1 PBD block, VDR inhibitor, TSHR antag)
CCN(CC)c1ccc(NC(=O)Nc2ccc(C(C)=O)cc2)cc1	none
COC(=O)C1SCC2C(=O)N(Cc3ccc(Cl)c(Cl)c3)CC(=O)N21 (configuration not stated)	PLK1 PBD block 19µM, VDR inhibitor inconclusive
CC(C)(C)c1ccc(C(=O)NCCC(=O)NCc2cccs2)cc1	PLK1 PBD block 27µM
CN(CC(=O)O)c1ccc(/C=C2\C=Cc3ccccc32)cc1	none (no result: Vif-A3F inh, PLK1 PBD block, VDR inhibitor, TSHR antag)
O=C(CCC1CCCC1)N1CCN(C(=O)COc2ccccc2)CC1	PLK1 PBD block 24µM
CC1=C(CCC(=O)O)c2cc3nc(cc4[nH]c(cc5[nH]c(cc1n2)c(C)c5C(C)O)c(C)c4C(C)O)C(C)=C3CCC(=O)O (configuration not stated)	VDR inhibitor 18µM (no result: Vif-A3F inh, PLK1 PBD block, Vif-APOBEC3G blk, TSHR antag)
Cc1cccc(Oc2nc3ccccn3c(=O)c2/C=C(\C#N)C(=O)NC2CCS(=O)(=O)C2)c1 (configuration not stated)	VDR inhibitor inconclusive
